# Compounds with a hit are over-represented: about 1.8% of the library has one in this group of screens.
# NALP3 yeast inh: blocks the NALP3 inflammasome reconstituted in yeast. Yeast reconstituted NLRP3/ASC/caspase-1, beta-gal luminescence, 24 h. actives 0.39% (n = 330,000). AID 2825. inhibition, % at 10 µM;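 active = inhibition of 50% or more; inactive = inhibition below 50%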
# PolyA inh: blocks polyadenylation in yeast reporter cells; S. cerevisiae SKY197-pL101 polyadenylation reporter, beta-gal luminescence; efflux-impaired pdr1/pdr3 knockout yeast; score 100 = 6 SD above DMSO; activity score, % at 12 µM; actives 0.02% (n = 300,000); AID 1875;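 active = lowest replicate activity score at least 50, where 100 means six control SD above control mean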;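 also: yeast exposed to compound for 9 h at 30 °C; higher score means more reporter readthrough which indicates perturbed polyadenylation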
# NALP1 yeast inh: inhibitors of NALP1 inflammasome in yeast; S. cerevisiae NALP1/ASC/caspase-1 growth, X-gal OD620, 72 h; inhibition, % at 10 µM; actives 0.61% (n = 280,000); in the data active = inhibition mostly above about 24%, no sharp cut-off; inactive = mostly below about 32%
# Mot1-301 SUMO: blocks SUMOylation pathway, rescuing yeast Mot1-301 growth; S. cerevisiae Mot1-301 growth rescue, ATP luminescence, 38.5C; percent above DMSO median, 100 means doubled; growth rescue, % at 18.8 µM; actives 1% (n = 320,000);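 active = every valid replicate shows activation above 250% relative to neutral control wells; inactive = the rest, any valid replicate at or below 250%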
# A number is an active result; n = inactive; x = no result shown.
SMILES,NALP3 yeast inh,PolyA inh,NALP1 yeast inh,Mot1-301 SUMO
O=C(CCl)Nc1ccc(-c2ccccc2)cc1,n,n,n,n
Cc1cc(NC(=O)c2cc(-c3ccc(OC(C)C)cc3)nc3ccccc23)no1,n,n,n,312
CC(C)(C)C1CCC2(CC1)NC(=S)N(c1ccccc1)N2 (stereo unspecified),n,n,n,302
COc1ccccc1-n1cccc1C=O,n,n,n,659
COc1ccccc1CN1CCNC(=O)C1CC(=O)N(C)Cc1ccon1 (stereo unspecified),n,n,n,n
O=c1cc(COc2ncnc3c(Cl)cc(Cl)cc23)nc2sccn12,n,n,n,n
CCOC(=O)c1c(C)n(C)c2ccc(OCCN(C)C)cc12,n,n,n,n
COc1ccc2nc(NC(=O)c3ccccc3O)sc2c1,n,n,n,n
C=CCn1c(SCC(=O)c2c(N)n(C)c(=O)n(C)c2=O)nnc1-c1ccncc1,n,n,n,n
COC(=O)c1ccccc1NC(=O)NC1CCCC1,n,n,n,n
O=[N+]([O-])c1ccc(S(=O)(=O)N2CCN(C3CCN(Cc4ccccc4)CC3)CC2)cc1,n,n,n,379
CN(C)S(=O)(=O)c1cccc(NC(=O)c2cc(-c3cccs3)nn2-c2ccccc2)c1,n,n,n,n
CC(=O)Nc1nc(C)c(Oc2ccc(Cl)cc2Cl)c(=O)[nH]1,n,n,n,n
COc1ccccc1N(C)S(=O)(=O)c1ccc(C(=O)OCC(=O)N(C(C)C)C(C)C)cc1,n,n,25.8,n
Cc1nn(CC(=O)NC(C)c2ccccc2)c(C)c1[N+](=O)[O-] (stereo unspecified),n,n,n,n
ClC(Cl)(Cl)c1nc2ccccc2n2nncc12,n,n,37,n
COc1cc(C2SCC(=O)N2c2c(C)n(C)n(-c3ccccc3)c2=O)ccc1O (stereo unspecified),n,n,38.4,n
Cc1cc(N2CCN(C)CC2)nc2ccc(NC(=S)N3CCN(c4ccc(F)cc4)CC3)cc12,n,n,n,n
COc1ccccc1CNC(=O)CSc1ccc(-c2ccccn2)nn1,n,n,n,343
Cc1n[nH]c(C)c1CCN(C)Cc1cn(C)nc1-c1ccc2c(c1)OCCO2,n,n,n,n
Cc1cccc(C)c1C(OCCN(C)C)C1CCCCC1 (stereo unspecified),n,n,51,n
O=C(NC1CCCc2ccccc21)c1ccccn1 (stereo unspecified),n,n,n,n
Cc1ccc(N/N=C/c2cccnc2)cc1,n,n,n,289
CCOC(=O)Cn1c(=O)oc2cc(S(=O)(=O)NCCC(C)C)ccc21,n,n,40.6,n
CC1(C)COC(/C=C/c2ccc([N+](=O)[O-])cc2)=N1,x,n,89,n
SMILES,NALP3 yeast inh,PolyA inh,NALP1 yeast inh,Mot1-301 SUMO
CC1(C)CC(=O)C(CC2C(=O)CC(C)(C)CC2=O)C(=O)C1,n,n,n,n
O=C(N/N=C/c1ccccn1)c1cc(-c2cccc3ccccc23)n[nH]1,n,n,n,n
COc1ccc(C2CC(=O)N(CCCN(C)CCc3ccc(OC)c(OC)c3)C2)cc1 (stereo unspecified),n,n,n,n
COc1ccc(C(CCNCc2ccc(F)cc2)c2ccc(F)cc2)cc1 (stereo unspecified),n,n,68,n
Cc1cc(N2CCN(C)CC2)nc2ccc(NC(=S)N3CCN(c4ccc(Cl)cc4)CC3)cc12,n,n,n,539
CCOc1ccc(Nc2nc3ccccc3n2C)cc1,n,n,x,n
O=C(c1cc2ccccc2o1)N1CCCCCC1,n,n,n,n
CCCCOc1ccc(N2CC(C(=O)NCCc3ccc(OC)c(OC)c3)CC2=O)cc1 (stereo unspecified),n,n,n,909
Cc1cc(O)c(-c2cc(C(=O)Nc3cccnc3)[nH]n2)cc1C,n,n,37,n
CCCC(O)(c1ccc(Cl)cc1)C(CN1CCOCC1)c1ccc(Cl)cc1 (stereo unspecified),n,n,n,292
Cc1nn(CCO)c2nc(-c3cccs3)cc(C(F)(F)F)c12,n,n,n,n
CCOC(=O)c1[nH]c2ccc(OC)cc2c1NC(=O)C(C)N1CCC2(CC1)OCCO2 (stereo unspecified),x,x,n,x
Cc1cc(C(=O)N2CCN(c3ccccc3Cl)CC2)c(C)o1,n,x,x,n
O=C(NCCc1ccccc1)C(=O)NCC1CCCN1S(=O)(=O)c1cccs1 (stereo unspecified),n,n,x,355
COc1cc(CNc2ccc3[nH]c(=O)[nH]c3c2)ccc1OCc1c(F)cccc1Cl,n,n,n,n
COc1ccc(CNCCC(c2ccc(F)cc2)c2ccc(OC)cc2)cc1 (stereo unspecified),n,n,79,n
CC(C)CC(=O)N1CCN(Cc2ccc(Cl)cc2)CC1,n,n,n,n
COc1ccccc1/C=C/c1nc(C#N)c(N(C)C)o1,n,n,n,n
CC(=O)Oc1ccc2c(=O)c(Oc3ccccc3[N+](=O)[O-])coc2c1,n,n,n,n
Oc1ccc(-c2nnc(Nc3cccc(O)c3)c3ccccc23)cc1,n,n,44,n
Cc1ccc(Cn2cccc(NC(=O)NCc3ccccc3)c2=O)cc1,n,n,n,n
c1ccc(CCNc2c3c(nc4ncnn24)CCC3)cc1,n,n,25.0,n
CC(=O)Oc1ccc2c(=O)c(-c3nc4ccccc4s3)coc2c1,n,n,28.0,n
COc1cc2c(cc1OC)C(c1cccc(OC)c1OC)CC(=O)N2 (stereo unspecified),n,n,n,n
Cc1ccc2oc(=O)c3cnn(CC(=O)N(CCN(C)C)Cc4ccco4)c3c2c1,n,n,41,n
SMILES,NALP3 yeast inh,PolyA inh,NALP1 yeast inh,Mot1-301 SUMO
COc1ccccc1-c1noc(CSc2nc(N)cc(=O)[nH]2)n1,n,n,33,n
Cc1cc(C)c(S(=O)(=O)Nc2cc(SCC(=O)O)c(O)c3ccccc23)cc1C,x,n,49,n
CNC(=O)OCCSCCS(=O)(=O)c1ccc(Cl)cc1,n,n,n,n
N#C/C(=C\c1ccc[nH]1)C(=O)Nc1ccccc1Cl,n,n,n,n
Cc1cc(OCCCCCn2ccnc2)cc(C)c1Cl,n,n,26,n
CCn1c(SCC(=O)N2CCc3ccccc32)nc2c(c1=O)SC(C)C2 (stereo unspecified),n,n,x,343
O=C(CCCN1CCC(O)(c2ccc(Br)cc2)CC1)c1ccc(F)cc1,n,x,x,n
O=C(CSc1nnc(CNC(=O)c2c(F)cccc2F)o1)NCCc1ccccc1,n,n,n,n
COc1cccc(-c2cc(C(=O)N3C(C)CCCC3C)no2)c1 (stereo unspecified),n,n,43,n
CCN1CCN(c2c(Cl)cccc2NC(=O)c2ccc([N+](=O)[O-])o2)CC1,n,n,31,n
COC(=O)c1ccc(S(=O)(=O)N2CCN(C(c3ccccc3)c3ccccc3)CC2)n1C,n,n,x,n
O=C(Nc1ccc(S(=O)(=O)NC2=NCCCCC2)cc1)c1ccc(Cl)c([N+](=O)[O-])c1,n,x,x,n
Cc1cc(C)c(C(=O)COC(=O)CNC(=O)c2ccccc2C)c(C)c1,n,n,x,n

# Source: PubChem (several laboratories)
